Here are results for eight compounds from PubChem BioAssay (NCATS).

Where “and” joins values, the source holds several entries; their conditions need not be identical. Equal entries are not always repeated. Records with an inconclusive call do not appear. Calls of active or inactive are those of the source. Unless noted, calls come from the whole dose curve.

In experiment [1] the target is Bile acid receptor (Homo sapiens) (UniProt Q96RI1). Put plainly: qHTS assay for small molecule antagonists of farnesoid X receptor signaling (AID 588526). Note: % is set by controls: 0 for no effect and ±100 for the full control effect. The method, boiled down:
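Concentration-response titrations were fitted to the Hill equation for half-maximal inhibition and maximal response, with data normalised to 50 uM chenodeoxycholic acid and DMSO control wells. Cells: FXR-UAS-bla HEK293T, dialyzed FBS.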
(In general: In qHTS, concentration-response curves come from the screen itself.)

A short description of experiment [2]: qHTS assay for small molecule antagonists of peroxisome proliferator-activated receptor delta signaling (AID 588535; active = well fitted inhibition curve with a large enough effect in the signal ratio, with a control signal flat, not every such curve was filed as active; the % refers to the signal ratio;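 for max response: cells co-treated with a PPAR-delta agonist as stimulator during compound exposure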). The settings on record: HEK293T PPARd-UAS-bla, beta-lactamase FRET ratio, 18 h; 460 nm channel. The procedure, abridged:
(§1)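 Inhibition of PPAR-delta response element-driven beta-lactamase expression is measured in HEK293T cells exposed to a compound titration series for 18 hrs at 37 C. Half-maximal inhibition comes from Hill equation fitting.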

Experiment [3] deals with Peroxisome proliferator-activated receptor delta (Homo sapiens) (UniProt Q03181). The experiment is described as above. The method, boiled down:
as §1

The target of experiment [4] is Peroxisome proliferator-activated receptor gamma (Homo sapiens) (UniProt P37231). Description: qHTS assay for small molecule agonists of peroxisome proliferator-activated receptor gamma signaling (AID 588536; active = well fitted curve in the direction sought with a large enough effect in the signal ratio, with a control signal flat, not every such curve was filed as active; the % refers to the signal ratio;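 note: 0% = DMSO basal wells and 100% = rosiglitazone at 2 µM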). The method, boiled down: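 This is an agonist-mode beta-lactamase reporter assay in HEK293 PPAR-gamma-UAS-bla cells with 1% charcoal/dextran FBS. Compound titrations ran 16 h at 37 C before CCF4 detection. EC50 and efficacy are Hill fits scaled to 2 uM rosiglitazone (100%) and DMSO basal.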

Experiment [5] can be described thus: qHTS assay for small molecule agonists of retinoid X receptor alpha signaling (AID 588544).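 For activation: 0% = DMSO basal wells and 100% = reference agonist.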 Conditions: HEK293T RXRa-UAS-bla, beta-lactamase reporter, 18 h; 530 nm emission.
Experiment [6] concerns the target Retinoic acid receptor RXR-alpha (Homo sapiens) (UniProt P19793). The experiment is described as above.
Experiment [7] can be described thus: qHTS assay for small molecule antagonists of retinoid X receptor alpha signaling (AID 588546; active = well fitted inhibition curve with a large enough effect in the signal ratio, with a control signal flat, not every such curve was filed as active; the % refers to the signal ratio;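 note: cells stimulated with 9-cis-retinoic acid as agonist; % is set by controls: 0 for no effect and ±100 for the full control effect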). The settings on record: HEK293T RXRa-UAS-bla, beta-lactamase ratio, antagonist mode; measured here: W530 green channel, cytotoxicity proxy. The procedure, abridged: (§2)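 Beta-lactamase reporter inhibition, read as CCF4 fluorescence ratio (ex 405, em 460/530 nm) after 2 h at RT. HEK293T UAS-bla cells, 2500/well, were stimulated with 9-cis-RA at 500 or 100 nM final alongside test compound for 18 h at 37 C.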

Experiment [8] has as its target Retinoic acid receptor RXR-alpha (Homo sapiens) (UniProt P19793). The description is as above. The settings on record: HEK293T RXRa-UAS-bla, beta-lactamase ratio, antagonist mode. The method, boiled down: as §2
Experiment [9] has as its target Thyroid hormone receptor beta (Homo sapiens) (UniProt P10828). Put plainly: qHTS assay for small molecule antagonists of thyroid hormone receptor beta signaling (AID 588547; active = well fitted inhibition curve with a large enough effect in the signal ratio, with a control signal flat, not every such curve was filed as active; the % refers to the signal ratio;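 note: cells stimulated with 0.4 nM T3 agonist during compound exposure; series mostly up to about 77 µM; % is set by controls: 0 for no effect and ±100 for the full control effect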). Conditions: TR-UAS-bla HEK293, beta-lactamase ratio, antagonist mode, 18 h. The procedure, abridged:
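TR-UAS-bla GripTite HEK293 cells in 2% charcoal/dextran FBS medium were preincubated 4 h at 37 C, given compound (0.59 nM to 92 uM) plus 0.4 nM T3 (final) for 18 h, then CCF4 for 2 h at RT; Hill fit gave IC50.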

Experiment [10] concerns the target Voltage-gated inwardly rectifying potassium channel KCNH2 (Homo sapiens) (UniProt Q12809). Description: qHTS Assay for Small Molecule Inhibitors of the Human hERG Channel Activity (AID 588834; active = well fitted inhibition curve with a large enough effect;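 note: top concentration of the series differs between compounds; % is set by controls: 0 for no effect and ±100 for the full control effect; lower thallium flux fluorescence means stronger hERG block; nearly all actives have a fitted effect of over 50% in size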). The method, boiled down:
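Homogeneous FluxOR thallium flux assay using hERG-expressing U2OS cells (BacMam). Compound treatment about 10 minutes preceded stimulation; reduced fluorescence taken as channel block.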

The nature of experiment [11]: qHTS assay for small molecule agonists of the antioxidant response element (ARE) signaling pathway (AID 651741; active = well fitted activation curve with a large enough effect in the signal ratio; the % refers to the signal ratio; note: % of control where 0% means no effect). The method, boiled down: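 Reporter: beta-lactamase under ARE, stably in HepG2. Exposure: 16 h, 37 C, compounds delivered in DMSO by pin tool after 5 h cell preincubation. Readout: FRET substrate fluorescence after 2 h at RT.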
Experiment [12] in a line: qHTS assay for small molecule activators of the p53 signaling pathway (AID 651743; active = well fitted activation curve with a large enough effect in the signal ratio, not every such curve was filed as active; the % refers to the signal ratio; note: series mostly up to about 92 µM; % of control where 0% means no effect). The settings on record: HCT-116 p53RE-bla, beta-lactamase FRET ratio, 16 h; stronger effect = higher value. The procedure, abridged:
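Agonist-mode quantitative HTS in HCT-116 cells carrying a p53-response-element beta-lactamase reporter; 16 h compound treatment at 37 C, then FRET substrate loading for 2 h at room temperature and fluorescence read.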

Experiment [13] is described as follows: qHTS assay for small molecule activators of the nuclear factor-kappa B (NF-kB) signaling pathway (AID 651749; active = well fitted activation curve with a large enough effect in the signal ratio; the % refers to the signal ratio; note: series mostly up to about 77 µM; % of control where 0% means no effect). Conditions: NF-kB-bla ME-180 cells, beta-lactamase FRET ratio, 16 h; stronger effect = higher value. The method, boiled down:
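Human ME-180 cervical cells with an NF-kB-bla construct; compounds added via 23 nL pin transfer, DMSO as vehicle; incubation 16 hr. Reporter activity measured by FRET disruption.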

Experiment [14] deals with Glucocorticoid receptor (Homo sapiens) (UniProt P04150). Put plainly: qHTS assay for small molecule agonists of glucocorticoid receptor signaling (AID 588532; active = well fitted curve in the direction sought with a large enough effect in the signal ratio, with a control signal flat; the % refers to the signal ratio;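 note: 100% = dexamethasone at 0.1 µM and 0% = DMSO only wells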). Conditions: HeLa MMTV-bla, beta-lactamase ratio, agonist, 18 h; stronger effect = higher value; percent of dexamethasone control, DMSO zero. The method, boiled down: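 MMTV-bla HeLa, beta-lactamase reporter; medium with 1% charcoal/dextran-stripped FBS; cpds up to 92 uM, 18 h, 37 C; CCF4 readout 460/530 nm; Hill fit → EC50, efficacy vs 0.1 uM dexamethasone = 100%.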

Experiment [15] addresses Peroxisome proliferator-activated receptor gamma (Homo sapiens) (UniProt P37231). Put plainly: qHTS assay for small molecule antagonists of peroxisome proliferator-activated receptor gamma signaling (AID 588537; active = well fitted inhibition curve with a large enough effect in the signal ratio, with a control signal flat, not every such curve was filed as active; the % refers to the signal ratio;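 note: reporter cells co-stimulated with 50 nM rosiglitazone agonist during compound treatment; % of control where 0% means no effect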). The procedure, abridged:
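Compounds are tested as concentration series for inhibition of rosiglitazone-driven (50 nM) reporter expression in GeneBLAzer PPAR-gamma-UAS-bla HEK293 cells. After 16 h at 37 C, CCF4 substrate is added for 2 h at room temperature and blue/green fluorescence is measured.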

Experiment [16] deals with Vitamin D3 receptor (Homo sapiens) (UniProt P11473). Description: qHTS assay for small molecule antagonists of vitamin D receptor signaling (AID 588541).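 Note: receptor activated by calcitriol during compound treatment; series mostly up to about 77 µM; % is set by controls: 0 for no effect and ±100 for the full control effect.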 The method, boiled down:
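VDR-UAS-bla HEK293T cells (2000/well, 2% charcoal-stripped FBS) were treated with titrated compounds plus 1-alpha,25-dihydroxyvitamin D3 (50 nM or 3 nM final) for 16 h at 37 C. CCF4 beta-lactamase fluorescence was read; Hill fits gave IC50.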

Experiment [17] has the same target. Put plainly: qHTS assay for small molecule agonists of vitamin D receptor signaling (AID 588543).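 Note: 0% = DMSO basal and 100% = reference agonist control.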 The procedure, abridged: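 Measured: β-lactamase reporter activity (CCF4, 405 nm excitation, 460/530 nm emission) in HEK293T VDR-UAS-bla cells after 16 h compound exposure at 37 °C. Normalization against 50 nM 1α,25-dihydroxyvitamin D3 and DMSO; Hill-fit EC50.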

Experiment [18] has as its target Thyroid hormone receptor beta (Homo sapiens) (UniProt P10828). Put plainly: qHTS assay for small molecule agonists of thyroid hormone receptor beta signaling (AID 588545).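 Note: 0% = DMSO only and 100% = 10 nM T3.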 The procedure, abridged: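 Efficacy and EC50 values derive from Hill fits of qHTS titration data, normalized to 10 nM T3 and DMSO-only wells. HEK 293 reporter cells were stimulated for 18 hrs at 37 C, with beta-lactamase activity measured by CCF4 fluorescence.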

For experiment [19], the target named is Glucocorticoid receptor (Homo sapiens) (UniProt P04150). Put plainly: qHTS assay for small molecule antagonists of glucocorticoid receptor signaling (AID 588533; active = well fitted inhibition curve with a large enough effect in the signal ratio, with a control signal flat, not every such curve was filed as active; the % refers to the signal ratio). The procedure, abridged:
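Antagonist-mode qHTS: compound titrations added to GRE-bla HeLa cells, then dexamethasone 2 nM final; 18 h, 37 C. CCF4 FRET fluorescence normalized to dexamethasone and DMSO; IC50 from Hill fit.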

Peroxisome proliferator-activated receptor delta (Homo sapiens), sequence (Q03181 whole entry, looked up): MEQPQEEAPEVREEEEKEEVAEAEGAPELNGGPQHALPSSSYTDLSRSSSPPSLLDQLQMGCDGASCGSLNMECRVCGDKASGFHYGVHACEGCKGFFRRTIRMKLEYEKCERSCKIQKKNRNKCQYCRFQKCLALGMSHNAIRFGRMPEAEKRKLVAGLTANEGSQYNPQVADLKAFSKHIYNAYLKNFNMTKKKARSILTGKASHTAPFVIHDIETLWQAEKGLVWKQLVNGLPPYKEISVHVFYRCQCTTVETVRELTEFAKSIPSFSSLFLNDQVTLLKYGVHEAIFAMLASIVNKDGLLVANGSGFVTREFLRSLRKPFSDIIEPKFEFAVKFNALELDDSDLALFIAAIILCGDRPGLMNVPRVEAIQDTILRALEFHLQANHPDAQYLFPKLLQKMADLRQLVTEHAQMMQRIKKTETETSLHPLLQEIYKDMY
Voltage-gated inwardly rectifying potassium channel KCNH2 (Homo sapiens), sequence (Q12809 whole entry, looked up): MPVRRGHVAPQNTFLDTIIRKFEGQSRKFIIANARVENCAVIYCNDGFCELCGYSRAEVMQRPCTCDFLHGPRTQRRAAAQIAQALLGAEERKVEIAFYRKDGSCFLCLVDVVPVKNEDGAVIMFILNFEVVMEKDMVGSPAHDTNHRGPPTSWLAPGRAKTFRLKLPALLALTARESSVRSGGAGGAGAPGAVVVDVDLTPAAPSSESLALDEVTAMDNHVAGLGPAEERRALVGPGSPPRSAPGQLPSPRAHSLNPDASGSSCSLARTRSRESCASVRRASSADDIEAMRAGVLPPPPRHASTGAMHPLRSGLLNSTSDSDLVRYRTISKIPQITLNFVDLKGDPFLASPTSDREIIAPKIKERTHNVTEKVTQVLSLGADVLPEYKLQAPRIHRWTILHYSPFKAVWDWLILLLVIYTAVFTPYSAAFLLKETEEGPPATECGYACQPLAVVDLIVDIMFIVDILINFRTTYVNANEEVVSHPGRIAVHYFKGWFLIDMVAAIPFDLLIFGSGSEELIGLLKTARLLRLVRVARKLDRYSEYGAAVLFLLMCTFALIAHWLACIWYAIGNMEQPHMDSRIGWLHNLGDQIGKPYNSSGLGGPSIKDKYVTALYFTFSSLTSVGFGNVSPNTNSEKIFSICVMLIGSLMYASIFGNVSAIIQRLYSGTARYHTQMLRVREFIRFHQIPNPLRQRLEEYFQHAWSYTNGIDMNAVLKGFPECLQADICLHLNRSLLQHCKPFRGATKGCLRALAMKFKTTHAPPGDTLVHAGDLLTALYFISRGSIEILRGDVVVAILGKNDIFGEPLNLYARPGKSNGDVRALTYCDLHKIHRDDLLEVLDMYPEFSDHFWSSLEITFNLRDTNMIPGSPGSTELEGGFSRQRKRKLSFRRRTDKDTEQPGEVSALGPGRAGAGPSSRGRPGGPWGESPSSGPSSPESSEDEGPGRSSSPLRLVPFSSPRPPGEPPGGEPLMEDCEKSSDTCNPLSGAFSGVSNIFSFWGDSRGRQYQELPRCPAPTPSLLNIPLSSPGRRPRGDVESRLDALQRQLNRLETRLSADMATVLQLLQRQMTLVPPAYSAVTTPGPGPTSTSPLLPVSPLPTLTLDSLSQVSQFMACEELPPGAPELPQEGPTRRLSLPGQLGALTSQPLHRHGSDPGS
Glucocorticoid receptor (Homo sapiens), sequence (P04150 whole entry, looked up): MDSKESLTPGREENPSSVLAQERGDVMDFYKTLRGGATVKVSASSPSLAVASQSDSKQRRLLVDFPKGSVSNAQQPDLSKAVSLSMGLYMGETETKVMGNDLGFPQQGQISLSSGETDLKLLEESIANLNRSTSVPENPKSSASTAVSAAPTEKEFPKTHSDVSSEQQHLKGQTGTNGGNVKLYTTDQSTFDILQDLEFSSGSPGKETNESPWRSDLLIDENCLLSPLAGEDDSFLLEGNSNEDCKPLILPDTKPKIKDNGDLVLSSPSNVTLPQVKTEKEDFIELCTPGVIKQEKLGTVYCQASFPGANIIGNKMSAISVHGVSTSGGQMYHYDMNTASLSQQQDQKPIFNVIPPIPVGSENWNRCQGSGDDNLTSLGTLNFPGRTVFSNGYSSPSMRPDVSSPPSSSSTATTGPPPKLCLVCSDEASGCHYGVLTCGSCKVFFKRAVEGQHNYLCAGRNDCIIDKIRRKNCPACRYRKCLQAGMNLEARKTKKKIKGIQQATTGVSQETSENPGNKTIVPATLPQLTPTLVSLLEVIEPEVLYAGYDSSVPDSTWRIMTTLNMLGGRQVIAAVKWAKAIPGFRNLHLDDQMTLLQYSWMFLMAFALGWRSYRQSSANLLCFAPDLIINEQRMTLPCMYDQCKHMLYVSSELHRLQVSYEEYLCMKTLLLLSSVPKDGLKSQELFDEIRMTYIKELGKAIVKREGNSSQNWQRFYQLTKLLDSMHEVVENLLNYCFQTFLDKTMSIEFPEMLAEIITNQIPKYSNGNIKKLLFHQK
Peroxisome proliferator-activated receptor gamma (Homo sapiens), sequence (P37231 whole entry, looked up): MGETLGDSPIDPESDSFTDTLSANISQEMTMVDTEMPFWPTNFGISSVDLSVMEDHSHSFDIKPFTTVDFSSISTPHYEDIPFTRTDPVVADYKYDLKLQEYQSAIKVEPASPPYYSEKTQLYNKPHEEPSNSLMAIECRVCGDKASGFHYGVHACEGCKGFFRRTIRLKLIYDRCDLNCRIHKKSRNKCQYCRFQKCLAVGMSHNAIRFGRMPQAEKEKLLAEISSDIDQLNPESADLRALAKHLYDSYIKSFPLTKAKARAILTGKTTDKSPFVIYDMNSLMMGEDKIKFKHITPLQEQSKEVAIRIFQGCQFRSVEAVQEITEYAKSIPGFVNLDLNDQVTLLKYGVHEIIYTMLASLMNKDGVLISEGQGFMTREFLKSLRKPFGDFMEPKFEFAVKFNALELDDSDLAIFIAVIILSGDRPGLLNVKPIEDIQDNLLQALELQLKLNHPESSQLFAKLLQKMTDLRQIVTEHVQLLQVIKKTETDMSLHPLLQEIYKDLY
Retinoic acid receptor RXR-alpha (Homo sapiens), sequence (P19793 whole entry, looked up): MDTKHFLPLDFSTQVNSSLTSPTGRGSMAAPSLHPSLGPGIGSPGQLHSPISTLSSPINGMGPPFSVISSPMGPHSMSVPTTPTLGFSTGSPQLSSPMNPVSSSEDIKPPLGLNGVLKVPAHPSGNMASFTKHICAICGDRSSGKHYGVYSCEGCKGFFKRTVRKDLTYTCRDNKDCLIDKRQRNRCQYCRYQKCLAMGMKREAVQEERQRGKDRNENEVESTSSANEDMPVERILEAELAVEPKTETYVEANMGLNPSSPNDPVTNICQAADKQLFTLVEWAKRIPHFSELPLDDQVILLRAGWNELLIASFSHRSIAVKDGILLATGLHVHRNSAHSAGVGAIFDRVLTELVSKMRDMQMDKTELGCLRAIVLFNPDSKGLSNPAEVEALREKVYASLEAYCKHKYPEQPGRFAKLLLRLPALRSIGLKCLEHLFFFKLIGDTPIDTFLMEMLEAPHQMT
Vitamin D3 receptor (Homo sapiens), sequence (P11473 whole entry, looked up): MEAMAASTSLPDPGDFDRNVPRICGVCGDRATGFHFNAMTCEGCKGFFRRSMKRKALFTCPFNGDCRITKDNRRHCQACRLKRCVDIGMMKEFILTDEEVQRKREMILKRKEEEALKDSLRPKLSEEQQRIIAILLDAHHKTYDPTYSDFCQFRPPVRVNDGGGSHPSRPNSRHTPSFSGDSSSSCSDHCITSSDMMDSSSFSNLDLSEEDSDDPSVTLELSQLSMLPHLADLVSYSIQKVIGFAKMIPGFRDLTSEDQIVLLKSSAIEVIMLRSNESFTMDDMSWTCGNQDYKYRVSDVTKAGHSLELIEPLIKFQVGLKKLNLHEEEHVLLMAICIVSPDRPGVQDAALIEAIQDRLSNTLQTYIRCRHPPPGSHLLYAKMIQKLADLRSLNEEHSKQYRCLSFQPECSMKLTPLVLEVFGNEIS
Thyroid hormone receptor beta (Homo sapiens), sequence (P10828 whole entry, looked up): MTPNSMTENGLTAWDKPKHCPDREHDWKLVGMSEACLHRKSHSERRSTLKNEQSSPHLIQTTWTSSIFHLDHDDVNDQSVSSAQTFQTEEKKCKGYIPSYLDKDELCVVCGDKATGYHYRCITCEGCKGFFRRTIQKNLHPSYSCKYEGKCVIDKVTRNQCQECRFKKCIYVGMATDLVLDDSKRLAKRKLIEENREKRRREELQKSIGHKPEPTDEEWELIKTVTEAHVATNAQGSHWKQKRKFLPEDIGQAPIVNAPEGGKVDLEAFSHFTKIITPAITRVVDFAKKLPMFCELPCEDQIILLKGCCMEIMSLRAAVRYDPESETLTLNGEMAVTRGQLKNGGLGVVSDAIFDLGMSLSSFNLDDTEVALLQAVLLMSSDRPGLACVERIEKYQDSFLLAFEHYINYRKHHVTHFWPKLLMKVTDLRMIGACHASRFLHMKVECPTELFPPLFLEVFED
Bile acid receptor (Homo sapiens), sequence (Q96RI1 whole entry, looked up): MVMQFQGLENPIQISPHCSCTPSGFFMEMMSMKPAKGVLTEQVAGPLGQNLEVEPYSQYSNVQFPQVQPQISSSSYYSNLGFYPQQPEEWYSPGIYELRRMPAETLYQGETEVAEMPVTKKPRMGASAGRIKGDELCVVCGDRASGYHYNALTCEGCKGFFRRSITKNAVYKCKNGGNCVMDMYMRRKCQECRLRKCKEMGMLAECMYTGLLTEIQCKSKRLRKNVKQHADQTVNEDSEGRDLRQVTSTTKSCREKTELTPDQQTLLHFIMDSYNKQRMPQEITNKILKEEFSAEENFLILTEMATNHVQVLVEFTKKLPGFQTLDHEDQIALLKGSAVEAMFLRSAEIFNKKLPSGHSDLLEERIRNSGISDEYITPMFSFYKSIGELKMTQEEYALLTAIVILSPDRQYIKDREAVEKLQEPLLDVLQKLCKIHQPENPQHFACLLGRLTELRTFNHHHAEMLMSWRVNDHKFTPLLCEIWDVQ

Regarding `CC(=O)c1ccccn1`, the compound was called inactive in experiment [1], in experiment [4] and in experiment [6]. Also, the max response in [2] was -20.6%; in experiment [5] it was -4.17%; in [7] it was -3.87%; in [8] it was -5.68% (inactive). Also, the Potency entry in [3], in [10] and in experiment [11] was “inactive” each time. For the same compound, the activity change % (negative = inhibition) in [9] was -7.89% (inactive). In addition, the activation in experiment [12] was -1.74% (inactive); in experiment [13] it was -1.25% (inactive).
Take `CCC(=O)/C=C/C1C(C)=CCCC1(C)C` (stereo unspecified): the compound was classed as inactive in experiment [1], in [4], in experiment [15], in experiment [16], in experiment [17] and in experiment [6]. The activation in experiment [14] was -2.65% (inactive); in [12] it was -2.61% (inactive). Further, the max response in experiment [2] was 2.01%; in experiment [5], -9.1%; in experiment [7], -4%; in experiment [8], 2.33% (inactive). Further, in experiment [3], the Potency result is “inactive”. In addition, the activity change % (negative = inhibition) in [9] is -4.67% (inactive).
As to `Cc1ccc(C(=O)O)cc1`, the compound was classed as inactive in [1], in [4], in [6] and in experiment [18]. The max response in [5] is 4.67%; in [7] it was -2.83%; in [8], -5.24% (inactive). Moreover, the activity change % (negative = inhibition) in experiment [9] is 18.4% (inactive). Besides, the Potency entry in experiment [10] is “inactive”. Further, in [12], the activation was -5.46% (inactive).
Regarding `Cc1ccc(C)c(O)c1`, the compound was classed as inactive in experiment [1], in experiment [4], in experiment [16], in [17] and in experiment [6]. In addition, the activation in experiment [14] is 4.8% (inactive); in experiment [12], 0.75% (inactive). Moreover, the max response in [2] is 7.19%; in experiment [5], 0.17%; in [7] it was -5.88%. For the same compound, the Potency result in experiment [3], in [10] and in experiment [11] was “inactive” in each case. In experiment [9], the activity change % (negative = inhibition) is 1.01% (inactive).
For the compound `CCNc1ccccc1`, the call in [1], in experiment [4], in experiment [15], in experiment [16], in [17] and in [6] was inactive. In addition, in experiment [18], the call was inactive. The max response is 13.4% in experiment [2] and -5.14% in experiment [5]. The Potency result in [3] and in experiment [10] was “inactive” each time. Moreover, the activity change % (negative = inhibition) in [9] was -13.9% (inactive). Further, in [12], the activation is -2.34% (inactive).
On to `CCC(C)(C)C`, for which the call in experiment [1], in [19], in experiment [4], in [16], in [17] and in experiment [6] was inactive. Moreover, the activation in [14] was -3.95% (inactive); in [12], -0.874% (inactive). Also, the max response in experiment [5] was 7.52%; in experiment [7], -12.5%; in experiment [8], 11.7% (inactive). In addition, the activity change % (negative = inhibition) in experiment [9] is -4.13% (inactive). For the same compound, the Potency entry in [11] was “inactive”.
In the case of `Nc1cccc(C(F)(F)F)c1`, the compound was called inactive in experiment [1], in [4], in [6] and in experiment [18]. Besides, the max response was 14.1% and 46.7% in [2]; 3.76% and -4.65% in [5]; -1.51% and -8.69% in experiment [7]; 23% (inactive) and -15.4% (inactive) in experiment [8]. Further, the Potency entry in [3], in experiment [10] and in experiment [11] was “inactive” each time. The activity change % (negative = inhibition) in [9] was 5.58% (inactive).
On to `COc1ccc(N)c(C)c1`, for which the call in experiment [1], in experiment [17], in experiment [6] and in experiment [18] was inactive. The max response in [2] was -12.2%; in [5] it was -12.9%; in experiment [7] it was -2.69%; in experiment [8] it was 8.01% (inactive). In addition, the Potency entry in experiment [3] and in experiment [11] was “inactive” each time. Also, in experiment [9], the activity change % (negative = inhibition) was -12.3% (inactive). The activation in [13] was -0.857% (inactive).
